The values below come from PubChem BioAssay (NCATS).

The nature of test [1]: Quantitative High-Throughput drug screen in 47 multiple myeloma cell lines against the NCATS MIPE library collection: RPMI8226_ATCC cell viability assay (AID 1919871). Also: nearly all actives have a fitted effect of over 30% in size. Also: potency is read from the fitted curve at half-maximal effect. In a few lines:
(§1)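 Myeloma cells (500/well) treated with MIPE 4.0 compounds for 48 h at 37 °C, 5% CO2. Viability read as ATP via CellTiter-Glo luminescence after 5 min at RT; DMSO-only wells = 100%, media-only = 0% viability.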

The nature of test [2]: Quantitative High-Throughput drug screen in 47 multiple myeloma cell lines against the NCATS MIPE library collection: KMS11_JCRBsus cell viability assay (AID 1919873). Also: nearly all actives have a fitted effect of over 50% in size. Also: potency is read from the fitted curve at half-maximal effect. In a few lines:
as §1

Test [3] is described as follows: Quantitative High-Throughput drug screen in 47 multiple myeloma cell lines against the NCATS MIPE library collection: KMS28BM_JCRB cell viability assay (AID 1919874). Also: nearly all actives have a fitted effect of over 35% in size. The essentials: as §1
Test [4] is described as follows: qHTS drug screen for cell cycle checkpoint inhibitors in PARPi-resistant BRCA-mutant ovarian cancer cell lines. (AID 1963452; calls by dose curve). The conditions noted are these: PEO1/OlaR viability, CellTiter-Glo luminescence, 96 h, stronger effect = lower value. In a few lines: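 PEO1, PEO4 and PEO1/OlaR ovarian cancer cells, 600 per well, exposed 96 h at 37C to a dilution series. Viability read by CellTiter-Glo luminescence, normalized to DMSO and empty wells; activity summarized as Z-AUC.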
On the technique in general: In qHTS, concentration-response curves come from the screen itself.

Test [5] in a line: qHTS for identification of novel therapeutic agents for treatment of microphthalmiaassociated transcription factor (MiT) renal cell carcinoma (RCC) (AID 1963991).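 Also: curves scaled with 100% = DMSO viability and 0% = empty wells.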 The conditions noted are these: CellTiter-Glo, 48 h, stronger effect = lower value. In a few lines: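 UOK109/UOK124/UOK145 (TFE3 fusions, three partners); 500 cells/well; MIPE v4.0, 1912 cpds, 11 conc.; 48 h, 37 C; CellTiter-Glo, 15 min RT; lum. Norm.: DMSO 100%, empty 0%.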

A short description of test [6]: qHTS profiling for inhibitors of Plasmodium falciparum proliferation (AID 504749).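 Also: 0% = DMSO vehicle and full inhibition = artemisinin control; nearly all actives have a fitted effect of over 60% in size.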 The conditions noted are these: P. falciparum in erythrocytes, SYBR Green DNA, 72 h. In a few lines: (§2)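 P. falciparum-infected erythrocytes (0.3% parasitemia, 2.5% hematocrit final) were exposed to compounds for 72 h at 37 C in 5% CO2, then lysed with SYBR Green buffer overnight at room temperature; parasite DNA fluorescence was normalized to artemisinin and DMSO controls.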

Test [7] deals with 3D7. The test is described as above. The conditions noted are these: P. falciparum in erythrocytes, SYBR Green DNA, 72 h; series mostly up to 28.7 µM. The essentials: as §2
Test [8] deals with 7G8. The description is as above. The conditions noted are these: P. falciparum in erythrocytes, SYBR Green DNA, 72 h; series mostly up to 28.7 µM. The essentials:
as §2

Test [9] has as its system AA1029. The description is as above. The conditions noted are these: P. falciparum in erythrocytes, SYBR Green DNA, 72 h; series mostly up to 28.7 µM. In a few lines: as §2
In test [10] the test system is AS120. The test is described as above. The conditions noted are these: P. falciparum in erythrocytes, SYBR Green DNA, 72 h; series mostly up to 28.7 µM. In a few lines:
as §2

Test [11] relates to ATS189. The test is described as above. The conditions noted are these: P. falciparum in erythrocytes, SYBR Green DNA, 72 h; series mostly up to 28.7 µM. The essentials: as §2
In test [12] the test system is ATS95. The test is described as above. The conditions noted are these: P. falciparum in erythrocytes, SYBR Green DNA, 72 h; series mostly up to 28.7 µM. The essentials: as §2
In test [13] the test system is C2A. The test is described as above. The conditions noted are these: P. falciparum in erythrocytes, SYBR Green DNA, 72 h; series mostly up to 28.7 µM. The essentials:
as §2

In test [14] the test system is CP185. The test is described as above. The conditions noted are these: P. falciparum in erythrocytes, SYBR Green DNA, 72 h; series mostly up to 28.7 µM. In a few lines: as §2
Test [15] can be described thus: KB-8-5-11 P-gp reporter qHTS against the NCATS DSHEA and TCM libraries (AID 1919977). Also: 0% is about no effect. The essentials: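 CellTiter-Glo luminescence measured viability after ~72 h exposure (37C, 5% CO2) of KB-8-5-11 cervical adenocarcinoma cells overexpressing P-gp. Colchicine was omitted during assay. Substances were tested as titrations.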
The mark [16] stands for this setting: measured here: PEO1 parental Z-AUC.
Where [17] appears, read: at 28.7 µM (top of the series), parasite line A.
The mark [18] stands for this setting: at 28.7 µM (top of the series), parasite line B.

SMILES strings stand for the structures. Results filed as inconclusive are left out. The source made the active and inactive calls. Unless noted, calls follow the shape of the dose curve; as a rule, active = well fitted curve in the direction sought with a large enough effect; inconclusive = small, poorly fitted or top-dose-only effect, or another doubt; inactive = no such curve, though single readings can be large; an effect the other way counts as inactive or inconclusive.

In the case of `CC(C)c1cccc(C(C)C)c1O`, the Potency entry in test [1], in test [2], in [7], in test [8], in test [9] and in [10] was “inactive” each time. Also, the Potency result in test [11], in [12], in [13] and in [14] was “inactive” throughout. Besides, the compound was classed as inactive in test [3]. Also, the Z-AUC in test [4] is 0.183 (inactive); in [4] (setting [16]) it was 0.696; in [4] (measured here: PEO4 Z-AUC), 0.584. The z-score is -1.1 in test [5] (TFE3-RCC UOK109 viability, measured here: UOK109 Z-AUC); 0.663 in [5] (TFE3-RCC viability, measured here: UOK124 Z-AUC); 0.666 in test [5] (TFE3-RCC viability, measured here: UOK145 Z-AUC). Besides, the activity, negative = inhibition in test [6] (setting [17]) was 13.6% (inactive); in [6] (setting [18]) it was 4.13% (inactive).
As to `C=CCc1ccc(O)c(OC)c1`, the outcome in test [15] was inactive.
As for `O=C(O)c1cc(O)c(O)c(O)c1`, in test [15], the compound was called inactive.
As for `CC12CCC(CC1)C(C)(C)O2`, in test [15], the call was inactive.
Same read-out and setting: then `O=C(O)c1cccnc1`, with “inactive”.
For `O=C(O)CCCc1ccc(N(CCCl)CCCl)cc1`, the Potency entry in test [2], in test [7], in test [9], in test [10], in test [11] and in test [12] was “inactive” in each case. The Potency entry in test [13] and in test [14] was “inactive” each time. In addition, the Z-AUC in test [4] is 0.915 (inactive); in test [4] (setting [16]) it was 0.822; in [4] (measured here: PEO4 Z-AUC) it was 1.2. Further, the activity, negative = inhibition is -9.59% (inactive) in [6] (setting [17]) and 1.97% (inactive) in test [6] (setting [18]).
Turning to `C[C@]12CCC(=O)C=C1CC[C@@H]1[C@H]3CC[C@](C)(O)[C@@]3(C)CC[C@@H]12`, the Potency in [1] was 38.2 µM (active); in test [2] it was 42.9 µM (active).
In the case of `C[C@]12CC[C@@H]3c4ccc(OC(=O)N(CCCl)CCCl)cc4CC[C@H]3[C@@H]1CC[C@@H]2OP(=O)(O)O`, the Potency entry in test [1] and in test [2] was “inactive” each time. Besides, the result in [3] was inactive. The Z-AUC in [4] is 0.291 (inactive); in test [4] (setting [16]), 1.75; in test [4] (measured here: PEO4 Z-AUC) it was 1.95.
Regarding `C[C@]12Cc3cn[nH]c3C[C@@H]1CC[C@@H]1[C@@H]2CC[C@@]2(C)[C@H]1CC[C@]2(C)O`, the values for the Z-AUC in [4], in [4] (setting [16]) and in test [4] (measured here: PEO4 Z-AUC) were 1.25 (inactive), 0.915 and 1.64, respectively.
On to `C[C@](O)(CS(=O)(=O)c1ccc(F)cc1)C(=O)Nc1ccc(C#N)c(C(F)(F)F)c1`, for which the Potency result in [1], in test [2], in [7], in [9], in test [10] and in test [11] was “inactive” each time. Further, the Potency entry in test [12], in [13] and in test [14] was “inactive” each time. Also, the figures for the Z-AUC in test [4], in test [4] (setting [16]) and in [4] (measured here: PEO4 Z-AUC) were 0.83 (inactive), 0.549 and 0.67, respectively.
Regarding `O=C(Nc1ccc(Br)cc1)c1cc(Br)cc(Br)c1O`, the activity, negative = inhibition in test [6] (setting [17]) is 6.84% (inactive); in [6] (setting [18]), 4.1% (inactive). For the same compound, the Potency entry in test [7], in test [8], in test [9], in test [10], in [11] and in [12] was “inactive” in each case. Besides, the Potency result in test [13] and in [14] was “inactive” throughout.
Regarding `CCCCC/C=C\C/C=C\C/C=C\C/C=C\CCCC(=O)NCC(=O)O`, the activity, negative = inhibition in [6] (at 2.67 µM (top of the series), parasite line A) was -21.1% (inactive); in test [6] (at 2.67 µM (top of the series), parasite line B) it was 4.55% (inactive); in test [7], -0.415% [at 2.67 µM] (inactive); in test [8], -4.42% [at 2.67 µM] (inactive); in [9], -5.7% [at 2.67 µM] (inactive); in [10], -10.8% [at 2.67 µM] (inactive). The activity, negative = inhibition in [11] is -4.38% [at 2.67 µM] (inactive); in [12], -8.06% [at 2.67 µM] (inactive); in [13], -0.778% [at 2.67 µM] (inactive); in test [14] it was 13.1% [at 2.67 µM] (inactive).
